# Bioassay records (PubChem BioAssay)
# ELG1 repair inh: blocks ELG1-dependent DNA repair in HEK293T cells; HEK293T ELG1-luciferase reporter, luminescence, 16 h; DNA damage induced by 5-fluorouridine; Potency, µM (top dose mostly 46.1 µM), inactives show at the highest dose activity change, negative = inhibition, usual class: inhibitors; hit rate 2.3% among 330,000; AID 504467; note: potency is the fitted concentration of half-maximal effect; nearly all actives have a fitted effect of over 55% in size
#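 HEK293T cells expressing luciferase-tagged ELG1 (2,000/well) received 5-Fluorouridine plus compound or DMSO for 16 hr at 37 °C. Luciferase was read by ONE-Glo luminescence after 30 min at room temperature.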
# Giardia kill: kills Giardia lamblia | Giardia lamblia trophozoite viability | activity change, % at 7.66 µM, hits read low | hit rate 0.15% among 340,000 | AID 540267; in the data active = activity change below about -80%; inconclusive = between about -30% and that limit;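 note: parasites exposed to compound for two days anaerobically before the ATP read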
#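 Luminescent ATP signal served as the viability read-out, measured 15-30 min after adding ATP detection reagent to trophozoites that had been incubated with compounds for 48 hrs at 37 deg C anaerobically at 100 cells/well.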
# IL1B secr inh: inhibitors of inflammasome signaling (IL-1 beta secretion) | hit rate 4.7% among 360,000 | AID 743279 | activity change, % at 57.5 µM | THP-1 LPS/ATP IL-1B secretion, AlphaLISA, 16 h; stronger effect = lower value; in the data active = activity change below about -50%; inconclusive = mostly about -30% to -49%
#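 THP-1 cells pretreated 1 hr with compounds (up to 57.5 uM final), then stimulated with LPS (250 ng/mL final) plus ATP (1.25 mM final); secreted IL-1B measured by AlphaLISA after 16 hr, decreased signal indicating inhibition.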
# TDP1 cell CPT: growth inhibition of DT40 Tdp1-/-;hTDP1 cells with camptothecin (screen for TDP1 inhibitors). chicken DT40 Tdp1-/-;hTDP1 cells + 20 nM CPT, ATP luminescence, 48 h. Potency, µM (top dose mostly 46.2 µM), inactives show at the top dose activity change, negative = growth inhibition, hits mostly inhibitors. hit rate 12% among 420,000. AID 686979; note: potency is the fitted concentration of half-maximal effect; nearly all actives have a fitted effect of over 55% in size
#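 Chicken DT40 Tdp1-/- cells stably complemented with human TDP1 were seeded at 400 cells/well in medium containing 20 nM camptothecin, exposed to pin-transferred compounds, and grown at 37 °C for at least 48 hr. Viability was read as ATP luminescence.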
# TDP1 inh: TDP1 (human) enzyme inhibition | recombinant TDP1, AlphaScreen DNA substrate cleavage | Potency, µM (top dose mostly 130 µM), without a hit: at the highest dose activity change, negative = inhibition, usual class: inhibitors | Q9NUW8 | hit rate 0.28% among 350,000; note: potency is the fitted concentration of half-maximal effect; nearly all actives have a fitted effect of over 40% in size
# Target sequence (Q9NUW8 whole entry, looked up): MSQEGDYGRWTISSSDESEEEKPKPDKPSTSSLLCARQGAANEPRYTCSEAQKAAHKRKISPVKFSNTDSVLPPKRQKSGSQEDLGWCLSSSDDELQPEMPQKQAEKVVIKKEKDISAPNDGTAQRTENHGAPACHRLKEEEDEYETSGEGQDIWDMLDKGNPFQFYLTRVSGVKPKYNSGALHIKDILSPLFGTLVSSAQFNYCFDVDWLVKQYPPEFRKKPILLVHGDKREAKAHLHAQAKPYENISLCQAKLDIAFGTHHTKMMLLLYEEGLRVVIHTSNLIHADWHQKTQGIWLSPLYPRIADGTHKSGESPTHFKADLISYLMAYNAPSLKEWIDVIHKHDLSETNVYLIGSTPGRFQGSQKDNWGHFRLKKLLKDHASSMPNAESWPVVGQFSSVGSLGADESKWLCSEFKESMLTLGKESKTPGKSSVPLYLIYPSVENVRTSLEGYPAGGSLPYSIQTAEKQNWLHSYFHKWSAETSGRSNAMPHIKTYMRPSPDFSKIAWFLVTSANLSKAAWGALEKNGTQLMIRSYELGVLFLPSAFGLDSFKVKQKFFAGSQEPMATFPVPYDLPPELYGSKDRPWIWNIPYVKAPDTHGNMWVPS
#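 AlphaScreen read-out: signal falls as enzyme removes the 3' tyrosine-FITC from a 5'-biotinylated DNA oligo (15 nM, 5 min, RT). Enzyme was E. coli-made recombinant Tdp1 at 1 nM, exposed to compound for 15 min beforehand; beads 10 ug/ml, 10 min.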
# DT40 TDP1 no CPT: qHTS for Inhibitors of human tyrosyl-DNA phosphodiesterase 1 (TDP1): qHTS in cells in absence of CPT; DT40 Tdp1-/- hTDP1 cells, no CPT, ATP luminescence, 48 h; Potency, µM (doses to about 46.2 µM), inactives show top-dose activity change, negative = growth inhibition, hits mostly inhibitors; hit rate 15% among 420,000; note: potency is the fitted concentration of half-maximal effect; nearly all actives have a fitted effect of over 55% in size
#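 Chicken DT40 Tdp1-/- cells stably complemented with human TDP1 were seeded at 400 cells/well with DMSO in place of 20 nM camptothecin. After compound pinning, cells grew at least 48 hr at 37 °C; viability read by CellTiter-Glo luminescence.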
# * hit, by the source's call; i = inactive; u = inconclusive; x = no result shown; [ ] = another dose, or the depositor's remark. Only some compounds are listed: those with a hit (about 19% of all), similar ones and a draw of the others. Unless noted, calls come from the whole dose curve; as a rule, active = well fitted curve in the direction sought with a large enough effect; inconclusive = small, poorly fitted or top-dose-only effect, or another doubt; inactive = no such curve, though single readings can be large; an effect the other way counts as inactive or inconclusive. % is set by controls: 0 for no effect and ±100 for the full control effect.
SMILES,ELG1 repair inh,Giardia kill,IL1B secr inh,TDP1 cell CPT,TDP1 inh,DT40 TDP1 no CPT
COc1ccc(NCC(=O)N/N=C(\C)c2cc3ccccc3o2)cc1,-11.2%,-7.7,-54.8*,u,6.3%,u
Cc1nc2ccccc2c2oc(C(=O)NCc3ccccn3)cc12,18.4µM*,-8.9,1.0,u,6.6%,u
COc1ccccc1NC(=O)Cn1c(=O)n(-c2ccccc2Cl)c(=O)c2sc3ccccc3c21,x,x,x,u,1.3%,10.3µM*
CCOC(=O)c1c(C)n(C)c2ccc(O)c(CN(CC)CC)c12,u,11.2,-25.3,u,0.9%,u
C=CCN(CC=C)C(=S)NC(=O)c1ccc(OC)cc1,-4.3%,-12.1,-7.9,14.6µM*,0.0%,5.17µM*
COc1ncnc2c1ncn2CCCN(CCCc1ccccc1)CCCn1cnc2c(OC)ncnc21,x,x,-4.0,-19.7%,x,u
Cn1cc(C(=O)N/N=C/c2cccc(O)c2)ccc1=O,-2.0%,-9.6,5.3,0.0%,-2.5%,-7.8%
N#CC1(C#N)C(c2ccccc2)OC23CCCCC2C1(C#N)C(=N)O3 (centres undefined),u,2.8,-7.9,-1.4%,-2.3%,-15.5%
CCOC(=O)C1=CCN(S(=O)(=O)c2ccccc2Cl)C1c1ccccc1 (centres undefined),x,x,41.6,u,x,23.1µM*
COc1ccc(OC)c(Nc2nc(C)nc3c2oc2ccccc23)c1,u,13.7,10.1,23.1µM*,x,20.6µM*
O=C(NCc1ccco1)C1(c2ccccc2)CCCC1,-6.1%,5.6,-1.0,10.3µM*,6.6%,7.08µM*
COc1cc(C(O)c2nc(-c3cccc(F)c3)cs2)ccc1F (centres undefined),x,x,0.3,u,x,18.4µM*
Cc1ccc(S(=O)(=O)c2nc(-c3ccc(F)cc3)oc2SCC(=O)c2ccccc2)cc1,x,x,x,u,0.0%,u
CCOC(=O)CCc1c(C)c2cc3c(c(C)c2oc1=O)OCN(CCc1ccccc1OC)C3,x,x,x,29.1µM*,4.9%,u
C/C(=N\NC(=O)c1ccccc1-n1cccc1)c1ccccn1,x,x,111.8,2.06µM*,x,1.84µM*
CC(=O)Nc1ccc(NC(=O)COC(=O)COc2ccc3ccccc3c2)cc1,19.1%,9.4,14.0,1.5%,2.1%,2.1%
Cc1ccc(NC(=O)c2ccccc2N2C(=O)C3C4C=CC(C5CC45)C3C2=O)cc1C (centres undefined),2.4%,-9.5,-13.0,20.6µM*,3.4%,u
CC(C)(Oc1ccc(Cl)cc1)C(=O)NCC(c1cccs1)N1CCOCC1 (centres undefined),u,-12.4,-7.1,u,-11.1%[0.505 µM],18.4µM*
C=CCN(CC=C)C(=S)NC(=O)/C=C/c1ccccc1,-2.4%,-3.0,19.6,u,0.0%,23.1µM*
O=C(OCc1cc(=O)n2nc(-c3cccs3)sc2n1)c1cccc(F)c1,x,x,x,-15.9%,-1.9%,-23.9%
CCCn1c(-c2ccc(F)cc2)nc2c(NC(C)CN(C)C)nc(C)nc21 (centres undefined),x,x,x,x,5.7%,x
S=C(Nc1ccccc1)Nc1ccc(Cl)cn1,u,2.4,0.0,23.1µM*,-8.3%,5.8µM*
O=C(N/N=C/c1cccc([N+](=O)[O-])c1O)c1cccs1,-9.1%,-11.1,66.3,0.731µM*,1.9%,1.03µM*
CSCCC(NC(N)=O)C(=O)Nc1cccc(C#N)c1 (centres undefined),5.2%,8.9,20.6,-10.8%,0.0%,-1.5%
Cc1cc(F)ccc1NC(=O)Cn1c(C)csc1=O,-3.1%,-19.5,0.9,12.8%,0.4%,-6.8%
SMILES,ELG1 repair inh,Giardia kill,IL1B secr inh,TDP1 cell CPT,TDP1 inh,DT40 TDP1 no CPT
O=C1/C(=C\c2cccnc2)CCc2ccccc21,u,-16.0,-110.6*,13µM*,3.1%,18.4µM*
CCOc1ccc(N(C)S(=O)(=O)c2cc(-c3cc(C)no3)ccc2C)cc1,u,25.7,-19.0,u,1.8%,u
OC1CC2CCC(C1)N2CCCN1c2ccccc2Sc2ccc(Cl)cc21 (centres undefined),x,-7.9,-80.7*,23.1µM*,x,14.6µM*
COc1cccc(NC(=O)N(C)C[C@H]2OCc3cnnn3CCCC(=O)N([C@H](C)CO)C[C@@H]2C)c1,x,x,22.9,-15.3%,x,-10.8%
O=C(NC1CCCC1)c1ccc2c(c1)N(Cc1ccccc1)CCS2,u,8.7,-4.5,u,3.9%,18.4µM*
CCCNC(=O)c1cc(C2CCCCN2C(=O)c2cccs2)on1 (centres undefined),x,x,14.1,u,x,3.5%
COc1cccc(NC(=O)CN(C)C(=O)CC(C)c2ccccc2)c1 (centres undefined),-6.3%,-6.5,-2.6,-10.5%,-0.3%,6.5%
O=S(=O)(Nc1nnc(-c2ccccc2)s1)c1ccc(Cl)cc1,x,-5.0,9.4,u,6.1%,16.4µM*
COc1cc(Cl)c(NC(=O)c2cc(S(=O)(=O)N3CCOCC3)cn2C)c(OC)c1,x,x,x,5.4%,-1.2%,-13.5%
NC(=O)c1cnn(C2CCS(=O)(=O)C2)c1 (centres undefined),-2.0%,14.1,-17.0,-6.2%,-6.3%,-1.0%
COCCn1c(-c2ccccc2)nc2oc3cc(OC)ccc3c(=O)c2c1=O,-4.4%,-0.9,1.3,-11.4%,4.8%,-13.3%
COc1ccccc1NC(=O)N1CCc2c([nH]c3ccccc23)C1C(F)(F)F (centres undefined),0.0%,-3.2,-60.5*,-30.0%,7.6%,-28.0%
COCCNc1nc(Oc2cccc(NC(C)=O)c2)c2sc(-c3ccccc3)cc2n1,x,x,-22.2,u,x,u
COc1ccc(OCCSc2nnc(CCNC(=O)c3ccc(Cl)c(Cl)c3)n2C)cc1,u,2.9,-1.4,25.1µM*,6.2%,u
O=C(c1ccco1)N1CCN(c2nc(C(F)(F)F)nc3c2nnn3Cc2ccccc2)CC1,u,-13.9,u,18.4µM*,0.0%,u
COc1ccc(-c2ccccc2C2C3C=CCCC3(C)C(=O)N2Cc2ccccc2)cc1 (centres undefined),x,11.5,x,x,10.3%,x
Cc1ccc(-c2[nH]c3ccccc3c2SCCNC(=O)c2cc3ccccc3oc2=O)cc1,-21.7%,4.1,0.0,u,6.6%,u
COc1ccccc1-c1noc(-c2ccc(NCc3ccco3)c([N+](=O)[O-])c2)n1,x,x,x,11.6µM*,8.6%,11.6µM*
CC1Sc2ccc(S(=O)(=O)NCCc3ccc(S(N)(=O)=O)cc3)cc2NC1=O (centres undefined),9.4%,12.1,10.4,-27.2%,3.3%,-5.6%
CC1(C2CC2)NC(=O)N(CC(=O)N2CCN(c3cccc(C(F)(F)F)c3)CC2)C1=O (centres undefined),u,-2.5,-3.4,14.6µM*,0.9%,11.6µM*
